Sampled rows, rich in hits. Any-hit rate of the full collection: about 19%.
DT40 TDP1 no CPT – qHTS for Inhibitors of human tyrosyl-DNA phosphodiesterase 1 (TDP1): qHTS in cells in absence of CPT. DT40 Tdp1-/- hTDP1 cells, no CPT, ATP luminescence, 48 h. 420,000 compounds, 15% hits. Potency, µM (titrated, usually from 46.2 µM), for the others: at the highest dose activity change, negative = growth inhibition, most hits filed as inhibitors; also: potency is read from the fitted curve at half-maximal effect; nearly all actives have a fitted effect of over 55% in size
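Growth of hTDP1-complemented DT40 Tdp1-knockout cells is measured by ATP luminescence after at least 48 hr compound exposure at 37 °C, with DMSO substituting for the 20 nM CPT used in the parallel screen.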
TDP1 cell CPT – qHTS for Inhibitors of human tyrosyl-DNA phosphodiesterase 1 (TDP1): qHTS in cells in presence of CPT. Potency, µM (series often up to 46.2 µM), for the others: at the top dose activity change, negative = growth inhibition, actives largely listed as inhibitors. 420,000 compounds, 12% hits. chicken DT40 Tdp1-/-;hTDP1 cells + 20 nM CPT, ATP luminescence, 48 h; also: potency is read from the fitted curve at half-maximal effect; nearly all actives have a fitted effect of over 55% in size
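Chicken DT40 Tdp1-/- cells stably complemented with human TDP1 were seeded at 400 cells/well in medium containing 20 nM camptothecin, exposed to pin-transferred compounds, and grown at 37 °C for at least 48 hr. Viability was read as ATP luminescence.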
HT1080 IDH1KD tx – qHTS for induction of synthetic lethality in tumor cells producing 2HG: qHTS for the HT-1080-IDH1KD cell line; HT-1080 IDH1 knockdown viability, ATP luminescence, 48 h; Potency, µM (top dose mostly 46.1 µM), without a hit: at the highest dose activity, negative = toxicity, actives largely listed as cytotoxic; 360,000 compounds, 2% hits; AID 686971, 2013;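 also: potency is read from the fitted curve at half-maximal effect; 0% = DMSO wells and -100% = cell-free medium wells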
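Viability of IDH1-knockdown HT-1080 fibrosarcoma cells was assessed by CellTiter-Glo after 48 h at 37 °C with titrated compound; concentration-effect curves were classified by fit quality and response size.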
IL-1B inflam inh – qHTS for Inhibitors of Inflammasome Signaling: IL-1-beta AlphaLISA Primary Screen; AID 743279, 2014; THP-1 LPS/ATP IL-1B secretion, AlphaLISA, 16 h; active compounds read low; activity change, % at 57.5 µM; 360,000 compounds, 4.7% hits; in the data active = activity change below about -50%; inconclusive = mostly about -30% to -49%
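Secreted IL-1B measured by AlphaLISA bead assay after 16 h compound exposure of THP-1 cells; compounds (final up to 57.5 uM) added 1 h before LPS (250 ng/mL) and ATP (1.25 mM) stimulation; lower signal means less secretion.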
HT1080NT lethal – qHTS for induction of synthetic lethality in tumor cells producing 2HG: qHTS for the HT-1080-NT fibrosarcoma cell line. Potency, µM (titrated, usually from 46.1 µM), inactives show top-dose activity, negative = less viability, usual class: cytotoxic. AID 686970, 2013. 360,000 compounds, 1.6% hits. HT-1080-NT fibrosarcoma viability, CellTiter-Glo ATP luminescence, 48 h;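 also: NT is the 2HG producing partner of a matched IDH1 knockdown line; potency is read from the fitted curve at half-maximal effect; 0% = DMSO-treated cells and -100% = media-only wells without cells; nearly all actives have a fitted effect of over 55% in size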
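Viability of the 2HG-overproducing fibrosarcoma line after 48 hours of compound exposure at 37 degrees C was determined by luminescence with CellTiter-Glo, and concentration-effect curves were then fitted and categorized.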
An asterisk follows results filed as active; [ ] = dose if it differs, or a comment. Unless noted, calls follow the shape of the dose curve; as a rule, active = well fitted curve in the direction sought with a large enough effect; inconclusive = small, poorly fitted or top-dose-only effect, or another doubt; inactive = no such curve, though single readings can be large; an effect the other way counts as inactive or inconclusive. Unless noted, % is scaled to controls: 0 for no effect and ±100 for the full control effect.

Results for CC(C)C[C@@H](CO)N1CCN(C)CCC1=O ?
DT40 TDP1 no CPT: -10%; TDP1 cell CPT: 3%; HT1080 IDH1KD tx: 15%; IL-1B inflam inh: -2; HT1080NT lethal: 5%

How did CCC(=O)OCC(=O)c1cc(C)n(-c2ccc(Br)cc2)c1C do in these assays?
DT40 TDP1 no CPT: inconclusive; TDP1 cell CPT: -2%; HT1080 IDH1KD tx: -13%; IL-1B inflam inh: -14; HT1080NT lethal: -7%

Results for O=C(Nc1ccccc1)c1nn(-c2ccccc2)c(=O)cc1C(F)(F)F ?
DT40 TDP1 no CPT: -26%; TDP1 cell CPT: inconclusive; HT1080 IDH1KD tx: 17%; IL-1B inflam inh: 15; HT1080NT lethal: 11%

Results for CCOc1cc(/C=N/NC(=O)Cc2ccc(C(F)(F)F)cc2[N+](=O)[O-])ccc1O ?
DT40 TDP1 no CPT: -11%; TDP1 cell CPT: -14%; HT1080 IDH1KD tx: -18%; IL-1B inflam inh: 11; HT1080NT lethal: -20%

What do the screens show for `O=[N+]([O-])c1ccc2nonc2c1Nc1ccccc1`?
DT40 TDP1 no CPT: -6%; TDP1 cell CPT: 7%; HT1080 IDH1KD tx: -4%; IL-1B inflam inh: -2; HT1080NT lethal: -7%

How did Cc1cccc(N=C2NN=C(c3ccccc3F)CS2)c1C do in these assays?
DT40 TDP1 no CPT: inconclusive; TDP1 cell CPT: -27%; HT1080 IDH1KD tx: 0%; IL-1B inflam inh: -4; HT1080NT lethal: 5%

Results for CCOc1ccc(-c2cn3ccccc3n2)cc1[N+](=O)[O-] ?
DT40 TDP1 no CPT: inconclusive; TDP1 cell CPT: inconclusive; HT1080 IDH1KD tx: 16µM*; IL-1B inflam inh: 9; HT1080NT lethal: 15µM*

What do the screens show for `Cc1ccc(Cn2c(C3CCCN3c3nc(-c4ccc(F)cc4)cs3)nc3cc(C(F)(F)F)ccc32)cc1` (stereo not drawn)?
DT40 TDP1 no CPT: 21µM*; TDP1 cell CPT: 18µM*; HT1080 IDH1KD tx: -6%; IL-1B inflam inh: 24; HT1080NT lethal: 0%

Results for CC(=O)NCCNc1nc2c(-c3ccccc3)nnn2c2ccccc12 ?
DT40 TDP1 no CPT: 8.2µM*; TDP1 cell CPT: inconclusive; HT1080 IDH1KD tx: -12%; IL-1B inflam inh: 28; HT1080NT lethal: -8%

Results for Cc1cccc(CCNS(=O)(=O)c2ccc3c(c2)CCN3C(=O)CCC(=O)O)c1 ?
DT40 TDP1 no CPT: 21%; TDP1 cell CPT: 0%; HT1080 IDH1KD tx: 1%; IL-1B inflam inh: 22; HT1080NT lethal: 1%

Results for CC(=O)Nc1ccc(C(=O)OCC(=O)Nc2c(F)cccc2F)cc1 ?
DT40 TDP1 no CPT: 13%; TDP1 cell CPT: -10%; HT1080 IDH1KD tx: 1%; IL-1B inflam inh: -14; HT1080NT lethal: -2%

What do the screens show for `CCOc1ccc(/C=N/Nc2ccccn2)cc1OC`?
DT40 TDP1 no CPT: inconclusive; TDP1 cell CPT: -32%; HT1080 IDH1KD tx: -10%; IL-1B inflam inh: -4; HT1080NT lethal: -12%

What do the screens show for `CCOc1ccccc1Nc1ccnc2cc(Cl)ccc12`?
DT40 TDP1 no CPT: 23µM*; TDP1 cell CPT: inconclusive; HT1080 IDH1KD tx: -13%; IL-1B inflam inh: -88*; HT1080NT lethal: -8%

How did CCCn1c(N)c(C(=O)CN2CCN(S(=O)(=O)c3cccc(Cl)c3)CC2)c(=O)[nH]c1=O do in these assays?
DT40 TDP1 no CPT: -20%; TDP1 cell CPT: inconclusive; HT1080 IDH1KD tx: -1%; IL-1B inflam inh: -10; HT1080NT lethal: -2%

How did COc1ccccc1N1CCN(CC(=O)c2c(C)n(C)c3ccccc23)CC1 do in these assays?
DT40 TDP1 no CPT: inconclusive; TDP1 cell CPT: inconclusive; HT1080 IDH1KD tx: -33%; IL-1B inflam inh: -2; HT1080NT lethal: -6%

How did O=C1S/C(=C\c2ccc(Cl)cc2)C(=O)N1CCn1cnnn1 do in these assays?
DT40 TDP1 no CPT: inconclusive; TDP1 cell CPT: -8%; HT1080 IDH1KD tx: 0%; IL-1B inflam inh: -62*; HT1080NT lethal: -4%

How did CN(Cc1ccccc1)c1ncnc(N)c1[N+](=O)[O-] do in these assays?
DT40 TDP1 no CPT: inconclusive; TDP1 cell CPT: -28%; HT1080 IDH1KD tx: -5%; IL-1B inflam inh: -17; HT1080NT lethal: -10%

Results for Cc1cccc(OCCn2nnc3ccccc32)c1C ?
DT40 TDP1 no CPT: inconclusive; TDP1 cell CPT: inconclusive; HT1080 IDH1KD tx: -3%; IL-1B inflam inh: -12; HT1080NT lethal: -1%

How did CCC(=O)N1CCCC(C)(C(=O)NS(=O)(=O)c2ccccc2Cl)C1 (stereo not drawn) do in these assays?
DT40 TDP1 no CPT: -6%; TDP1 cell CPT: -1%; HT1080 IDH1KD tx: 9%; IL-1B inflam inh: 0; HT1080NT lethal: 15%

What do the screens show for `CCN(CC)S(=O)(=O)c1ccc(S(=O)(=O)N2CCCC(C(=O)NC3CC3)C2)cc1` (stereo not drawn)?
DT40 TDP1 no CPT: 5.8µM*; TDP1 cell CPT: 1.3µM*; HT1080 IDH1KD tx: -2%; IL-1B inflam inh: 19; HT1080NT lethal: -3%

Results for O=C(Nc1cccc(C(=O)N2CCCCC2)c1)c1ccccc1 ?
DT40 TDP1 no CPT: -2%; TDP1 cell CPT: 4%; HT1080 IDH1KD tx: 6%; IL-1B inflam inh: -1; HT1080NT lethal: inconclusive

What do the screens show for `Cc1cc(NS(=O)(=O)c2ccc(N)cc2)nc(C)n1`?
DT40 TDP1 no CPT: -27%; TDP1 cell CPT: -4%

What do the screens show for `COc1ccc(C23CC4CC(CC(C4)C2)C3)cc1C(=O)NCCN(C)C`?
DT40 TDP1 no CPT: 8.2µM*; TDP1 cell CPT: 21µM*; HT1080 IDH1KD tx: inconclusive; IL-1B inflam inh: -13; HT1080NT lethal: inconclusive

Results for Cc1c(C(=O)N2CCCC2)sc(NC(=O)c2cccc(Cl)c2)c1C#N ?
DT40 TDP1 no CPT: 26µM*; TDP1 cell CPT: inconclusive; HT1080 IDH1KD tx: -3%; IL-1B inflam inh: -1; HT1080NT lethal: -26%

What do the screens show for `O=C(Nc1ccccc1F)c1ccc(Cn2nc(N3CCN(c4ccccc4)CC3)ccc2=O)o1`?
DT40 TDP1 no CPT: 15µM*; TDP1 cell CPT: 23µM*

How did CC1CCC2(CC1)NC(=O)N(CC(=O)Nc1sc3c(c1C(N)=O)CCC3)C2=O (stereo not drawn) do in these assays?
DT40 TDP1 no CPT: -20%; TDP1 cell CPT: inconclusive; HT1080 IDH1KD tx: 0%; IL-1B inflam inh: 10; HT1080NT lethal: 0%

Results for COc1cc(NC(=O)CC(c2cccs2)N2Cc3ccccc3C2=O)cc(OC)c1OC (stereo not drawn) ?
DT40 TDP1 no CPT: 23µM*; TDP1 cell CPT: 23µM*

Results for CC(C(Sc1ccccc1N)c1ccccc1)[N+](=O)[O-] (stereo not drawn) ?
DT40 TDP1 no CPT: 3.7µM*; TDP1 cell CPT: 3.7µM*; HT1080 IDH1KD tx: inconclusive; IL-1B inflam inh: -85*; HT1080NT lethal: inconclusive

Screening data as filed in PubChem BioAssay.
